Results from PubChem BioAssay (NCI).
The panel holds about 83,000 compounds, 20% with a hit somewhere; the sample as a whole holds those more often.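 Values shown are percent growth following 48 h exposure of cells in 96-well plates to a single concentration of compound; below 10 was considered active.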 Activity calls are given as the source filed them.

Tests used:
Test in all cases: NCI-60 one-dose screen, 48 h (100 = growth as untreated, 0 = no growth, -100 = all killed)
Details in all cases: 10 µM
HT29 colon = test system: HT29 colon
SNB-75 CNS = test system: SNB-75 CNS
SNB-19 CNS = test system: SNB-19 CNS
U251 CNS = test system: U251 CNS
PC-3 prostate = test system: PC-3 prostate
SK-MEL-5 melanoma = test system: SK-MEL-5 melanoma
UACC-62 melanoma = test system: UACC-62 melanoma
LOX IMVI melanoma = test system: LOX IMVI melanoma
SK-MEL-28 melanoma = test system: SK-MEL-28 melanoma
SK-MEL-2 melanoma = test system: SK-MEL-2 melanoma

Measured: growth

Cc1cn(C2CCCCO2)c(=O)nc1NO (stereo not given)
inactive: HT29 colon 110% | SNB-75 CNS 99.3% | SNB-19 CNS 105% | U251 CNS 112% | PC-3 prostate 104% | SK-MEL-5 melanoma 108% | UACC-62 melanoma 104% | LOX IMVI melanoma 110% | SK-MEL-28 melanoma 116% | SK-MEL-2 melanoma 120%

COc1cc(/C=C/C(=O)c2ccc(Cl)cc2)ccc1OS(=O)(=O)c1ccc(C)cc1
active: LOX IMVI melanoma 2.55%
inactive: HT29 colon 28.5% | SNB-75 CNS 105% | SNB-19 CNS 98.5% | U251 CNS 83.7% | PC-3 prostate 76.1% | SK-MEL-5 melanoma 100% | UACC-62 melanoma 79.4% | SK-MEL-28 melanoma 106% | SK-MEL-2 melanoma 108%

CN(C)CC(O)c1ccc2cc(Br)c3ccccc3c2c1 (stereo not given)
inactive: HT29 colon 22% | SNB-75 CNS 41.8% | SNB-19 CNS 64.7% | U251 CNS 56.4% | PC-3 prostate 49% | SK-MEL-5 melanoma 62.3% | LOX IMVI melanoma 28.9% | SK-MEL-28 melanoma 32.7% | SK-MEL-2 melanoma 102%
active: UACC-62 melanoma -64.8%

N#CCCN1C/C(=C/c2ccc(Cl)cc2)C(=O)/C(=C/c2ccc(Cl)cc2)C1
inactive: SNB-75 CNS 11.6% | SK-MEL-2 melanoma 19%
active: HT29 colon -36.1% | SNB-19 CNS -28% | U251 CNS -95.3% | PC-3 prostate -39.6% | SK-MEL-5 melanoma -60.6% | UACC-62 melanoma -66.1% | LOX IMVI melanoma -80.4% | SK-MEL-28 melanoma -61.4%

COc1ccc(Nc2ccnc(NCCNc3ccnc4cc(Cl)ccc34)n2)cc1
inactive: SNB-75 CNS 78.9% | SNB-19 CNS 67.4% | U251 CNS 59.1% | PC-3 prostate 30.1% | UACC-62 melanoma 74.9% | SK-MEL-2 melanoma 71.8%
active: HT29 colon 9.08% | SK-MEL-5 melanoma -50.8% | LOX IMVI melanoma 8.82% | SK-MEL-28 melanoma -29%

O=C(O)CC(Cl)C(Cl)CC(=O)O (stereo not given)
inactive: HT29 colon 101% | SNB-75 CNS 103% | SNB-19 CNS 103% | U251 CNS 98.6% | PC-3 prostate 98.1% | SK-MEL-5 melanoma 108% | UACC-62 melanoma 100% | LOX IMVI melanoma 94% | SK-MEL-28 melanoma 107% | SK-MEL-2 melanoma 107%

COc1ccccc1/C=C/C(=O)c1ccccc1
inactive: HT29 colon 54.2% | SNB-75 CNS 87.8% | SNB-19 CNS 99.4% | U251 CNS 58.4% | PC-3 prostate 54.5% | SK-MEL-5 melanoma 82.1% | UACC-62 melanoma 67.3% | LOX IMVI melanoma 59.8% | SK-MEL-28 melanoma 97.5% | SK-MEL-2 melanoma 84%

COC(=O)C(=C\c1ccc2c(c1)OCO2)/C(=C/c1ccc2c(c1)OCO2)C(=O)OC
inactive: HT29 colon 88.9% | SNB-75 CNS 87.7% | SNB-19 CNS 106% | U251 CNS 98.5% | PC-3 prostate 93.8% | SK-MEL-5 melanoma 101% | UACC-62 melanoma 98.6% | LOX IMVI melanoma 90.8% | SK-MEL-28 melanoma 103% | SK-MEL-2 melanoma 102%

Cn1c([N+](=O)[O-])cnc1/C=C1\Oc2ccccc2C1=O
active: HT29 colon -23.7% | SNB-19 CNS -17.3% | U251 CNS -12.6% | PC-3 prostate -21.4% | SK-MEL-5 melanoma -94.1% | UACC-62 melanoma -90% | LOX IMVI melanoma -50.2% | SK-MEL-28 melanoma -25.9% | SK-MEL-2 melanoma -53.3%
inactive: SNB-75 CNS 43.8%

COc1ccc(-c2nc3sccn3c2-c2nc3c([nH]2)C(=O)c2ccccc2C3=O)cc1
inactive: HT29 colon 96.2% | SNB-75 CNS 81.7% | SNB-19 CNS 96.4% | U251 CNS 87.1% | PC-3 prostate 73.7% | SK-MEL-5 melanoma 89% | UACC-62 melanoma 82.2% | LOX IMVI melanoma 90.7% | SK-MEL-28 melanoma 89.6% | SK-MEL-2 melanoma 101%

COc1ccc(-c2nc(-c3nc4cc(Cl)c(Cl)cc4[nH]3)c3ccccn23)cc1
active: SNB-75 CNS -29.1%
inactive: HT29 colon 51.4% | SNB-19 CNS 50.5% | U251 CNS 22.6% | PC-3 prostate 57% | SK-MEL-5 melanoma 48.3% | UACC-62 melanoma 88.9% | LOX IMVI melanoma 43.6% | SK-MEL-28 melanoma 62.2% | SK-MEL-2 melanoma 58.1%

CC/C(C)=C(\C)C(=O)O
inactive: HT29 colon 106% | SNB-75 CNS 94.5% | SNB-19 CNS 112% | U251 CNS 105% | PC-3 prostate 104% | SK-MEL-5 melanoma 103% | UACC-62 melanoma 112% | LOX IMVI melanoma 92.7% | SK-MEL-28 melanoma 111% | SK-MEL-2 melanoma 102%

O=c1[nH]c(-c2ccc(Cl)cc2)nc2sc3c(c12)CCCC3
inactive: HT29 colon 106% | SNB-75 CNS 57.9% | SNB-19 CNS 76.6% | U251 CNS 54.3% | PC-3 prostate 93.2% | SK-MEL-5 melanoma 75.9% | UACC-62 melanoma 55.8% | LOX IMVI melanoma 48.9% | SK-MEL-28 melanoma 107% | SK-MEL-2 melanoma 102%

CN(C)CCOc1nc2ccccc2c2c1-c1ccc(Cl)cc1C2=O
active: HT29 colon -33.8% | SNB-75 CNS -63.8% | U251 CNS 0.224% | PC-3 prostate 2.76% | SK-MEL-5 melanoma -91.6% | UACC-62 melanoma -39.5% | LOX IMVI melanoma -37.1% | SK-MEL-28 melanoma -49.9% | SK-MEL-2 melanoma -9.67%
inactive: SNB-19 CNS 14.9%

CC/C(=N\N=C(/CC)c1ccc(Br)cc1)c1ccc(Br)cc1
inactive: HT29 colon 74.1% | SNB-75 CNS 89.9% | SNB-19 CNS 108% | U251 CNS 105% | PC-3 prostate 94.2% | SK-MEL-5 melanoma 104% | UACC-62 melanoma 87.9% | LOX IMVI melanoma 98.7% | SK-MEL-28 melanoma 104% | SK-MEL-2 melanoma 97.3%

O=C1/C(=C\c2ccc(Cl)cc2)CN(C(=O)c2ccccc2)C/C1=C\c1ccc(Cl)cc1
active: HT29 colon -84.9% | U251 CNS -74% | LOX IMVI melanoma -51.8%
inactive: SNB-75 CNS 51.4% | SNB-19 CNS 68.2% | PC-3 prostate 25.8% | SK-MEL-5 melanoma 66.8% | UACC-62 melanoma 34.6% | SK-MEL-28 melanoma 59.7% | SK-MEL-2 melanoma 87.1%

O=C(CSSCC(=O)c1ccc(Cl)cc1)c1ccc(Cl)cc1
inactive: HT29 colon 92.6% | SNB-75 CNS 62% | SNB-19 CNS 52.8% | U251 CNS 53.7% | PC-3 prostate 61.1% | SK-MEL-5 melanoma 29.7% | UACC-62 melanoma 57.8% | LOX IMVI melanoma 40.7% | SK-MEL-28 melanoma 59.5% | SK-MEL-2 melanoma 79.5%

CC/C(=C(/c1ccc(OCCN(C)C)cc1)c1ccc(OC(=O)CCCCCCCCC(=O)c2c(C)[nH]c(/C=C3\N=C(c4ccc[nH]4)C=C3OC)c2C)cc1)c1ccccc1
inactive: HT29 colon 25.9% | SNB-75 CNS 64.7% | SNB-19 CNS 81.4% | U251 CNS 43.5% | PC-3 prostate 43% | SK-MEL-5 melanoma 29.3% | UACC-62 melanoma 51.2% | LOX IMVI melanoma 20.8% | SK-MEL-28 melanoma 84.3% | SK-MEL-2 melanoma 95.6%
